From PubChem BioAssay (NCATS) come the findings set out here.

Records with an inconclusive call do not appear. Calls of active or inactive are those of the source. Calls come from the whole dose curve; as a rule, active = well fitted curve in the direction sought with a large enough effect; inconclusive = small, poorly fitted or top-dose-only effect, or another doubt; inactive = no such curve, though single readings can be large; an effect the other way counts as inactive or inconclusive.

A short description of assay [1]: qHTS of pediatric cancer cell lines to identify multiple opportunities for drug repurposing: Primary screen for BT-37 cells (AID 1347094). Note: potency is the fitted concentration of half-maximal effect. Put shortly: (§1)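 Cells seeded at 500-1,000 cells/well in growth media, rested 5 hours at 37 degrees C, 5% CO2, then dosed; MIPE compounds at 11-point (from 0.78 nM) and NPC at 8-point (from 0.59 nM) final concentrations. Viability by CellTiter-Glo luminescence after 48 hours.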

Assay [2] in a line: qHTS of pediatric cancer cell lines to identify multiple opportunities for drug repurposing: Primary screen for U-2 OS cells (AID 1347096). Note: nearly all actives have a fitted effect of over 50% in size. The essentials:
(§2)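 Viability after 48 h compound treatment at 37C, 500-1,000 cells/well, read as ATP luminescence with CellTiter-Glo. Primary screens used 11-point (MIPE, 0.78 nM-46 µM) or 8-point (NPC, 0.59 nM-46 µM) final concentrations; follow-up screens used 11-point dilutions.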
In general terms: In qHTS, concentration-response curves come from the screen itself.

The nature of assay [3]: qHTS of pediatric cancer cell lines to identify multiple opportunities for drug repurposing: Primary screen for Saos-2 cells (AID 1347097). Note: potency is the fitted concentration of half-maximal effect; nearly all actives have a fitted effect of over 40% in size. Put shortly: as §1
The nature of assay [4]: qHTS of pediatric cancer cell lines to identify multiple opportunities for drug repurposing: Primary screen for NB1643 cells (AID 1347099). Note: nearly all actives have a fitted effect of over 50% in size. Note: potency is the fitted concentration of half-maximal effect. The essentials: as §1
The nature of assay [5]: qHTS of pediatric cancer cell lines to identify multiple opportunities for drug repurposing: Primary screen for OHS-50 cells (AID 1347103). Note: potency is the fitted concentration of half-maximal effect; nearly all actives have a fitted effect of over 40% in size. The essentials: (§3)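 Cells (500-1,000/well) rested 5 h, then received compounds for 48 h; metabolically active cells were measured by CellTiter-Glo luminescence. Final concentrations spanned up to 46 µM (MIPE, 11-point) or 0.59 nM-46 µM (NPC, 8-point) in primary screens, 11-point in follow-ups.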

Assay [6] in a line: qHTS of pediatric cancer cell lines to identify multiple opportunities for drug repurposing: Primary screen for RD cells (AID 1347104). Note: nearly all actives have a fitted effect of over 55% in size. Note: potency is the fitted concentration of half-maximal effect. Put shortly: as §1
Assay [7] can be described thus: qHTS of pediatric cancer cell lines to identify multiple opportunities for drug repurposing: Primary screen for Rh18 cells (AID 1347102). Note: potency is the fitted concentration of half-maximal effect; nearly all actives have a fitted effect of over 65% in size. Put shortly:
as §2

A short description of assay [8]: qHTS of pediatric cancer cell lines to identify multiple opportunities for drug repurposing: Primary screen for SJ-GBM2 cells (AID 1347091). Note: potency is the fitted concentration of half-maximal effect. The essentials:
(§4)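 Viability measured as metabolically active cells via CellTiter-Glo luminescence following 48 hours of compound exposure, 11-point dilutions in confirmatory testing. 500-1,000 cells/well plated 5 hours before dosing; controls were DMSO and 2.3 µM bortezomib.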

A short description of assay [9]: qHTS of pediatric cancer cell lines to identify multiple opportunities for drug repurposing: Primary screen for A673 cells (AID 1347092). Note: potency is the fitted concentration of half-maximal effect; nearly all actives have a fitted effect of over 45% in size. The essentials: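 48 h compound exposure, A673, 500-1,000 cells/well, 37 degrees C/5% CO2. MIPE: 11-point, 0.78 nM-46 µM; NPC: 8-point, 0.59 nM-46 µM (final). Readout CellTiter-Glo luminescence after 15 min RT.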
Assay [10] can be described thus: qHTS of pediatric cancer cell lines to identify multiple opportunities for drug repurposing: Primary screen for SK-N-MC cells (AID 1347093). Note: potency is the fitted concentration of half-maximal effect. The essentials:
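Metabolically active cells were quantified by ATP-dependent luminescence (CellTiter-Glo, 15 min at room temperature) following 48 h treatment. Cells had been plated at 500-1,000 per well and settled for 5 h beforehand.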

Assay [11] is described as follows: qHTS of pediatric cancer cell lines to identify multiple opportunities for drug repurposing: Primary screen for SK-N-SH cells (AID 1347098). Note: potency is the fitted concentration of half-maximal effect; nearly all actives have a fitted effect of over 65% in size. The essentials:
as §3

The nature of assay [12]: qHTS of pediatric cancer cell lines to identify multiple opportunities for drug repurposing: Primary screen for LAN-5 cells (AID 1347100). Note: potency is the fitted concentration of half-maximal effect. The essentials: as §2
A short description of assay [13]: qHTS of pediatric cancer cell lines to identify multiple opportunities for drug repurposing: Primary screen for BT-12 cells (AID 1347101). Note: potency is the fitted concentration of half-maximal effect; nearly all actives have a fitted effect of over 25% in size. The essentials: as §3
Assay [14] is described as follows: qHTS of pediatric cancer cell lines to identify multiple opportunities for drug repurposing: Primary screen for DAOY cells (AID 1347090). Note: potency is the fitted concentration of half-maximal effect; nearly all actives have a fitted effect of over 55% in size. The essentials: as §4
Assay [15] in a line: qHTS of pediatric cancer cell lines to identify multiple opportunities for drug repurposing: Primary screen for NB-EBc1 cells (AID 1347095). Note: potency is the fitted concentration of half-maximal effect. The essentials:
as §1

In the case of `O=C(O)C1(Cc2cccc(Nc3nccs3)n2)CCC(Oc2cccc(Cl)c2F)CC1` (stereo not drawn), the Potency result in assay [1], in [2], in assay [4] and in [6] was “inactive” in each case. In addition, the Potency in assay [3] was 14.8 µM (active); in assay [5] it was 0.544 µM (active).
Turning to `COC(=O)C1=C(C)NC(C)=C(C(=O)OCCN2CCN(C(c3ccccc3)c3ccccc3)CC2)C1c1cccc([N+](=O)[O-])c1` (stereo not drawn), the Potency entry in [2] is “inactive”. Moreover, the Potency in [3] was 13.3 µM (active); in assay [4] it was 16.8 µM (active); in [7] it was 16.8 µM (active); in [5], 15.5 µM (active).
With `COc1cc(-c2nn(C3CCC(N4CCN(C(C)=O)CC4)CC3)c3ncnc(N)c23)ccc1NC(=O)c1cc2ccccc2n1C` (stereo not drawn), the Potency is 1.87 µM (active) in [8]; 0.235 µM (active) in [9]; 0.743 µM (active) in assay [10]; 0.526 µM (active) in assay [3]; 3.41 µM (active) in assay [11]; 0.332 µM (active) in assay [12]. The Potency in [5] is 2.17 µM (active).
Take `O=C(Nc1nc2cccc(-c3ccc(CN4CCS(=O)(=O)CC4)cc3)n2n1)C1CC1`: the Potency in assay [8] was 18.7 µM (active); in [9], 11.8 µM (active); in [10], 5.26 µM (active); in assay [1], 19.3 µM (active); in assay [3], 18.7 µM (active); in assay [4] it was 10.5 µM (active). For the same compound, the Potency in assay [13] is 27.3 µM (active); in [6], 18.7 µM (active). The Potency result in assay [2] was “inactive”.
As to `CNC(=O)c1cc(Oc2ccc(NC(=O)Nc3cc(C(C)(C)C)nn3-c3ccc4ncccc4c3)c(F)c2)ccn1`, the Potency is 18.7 µM (active) in [14]; 1.32 µM (active) in [8]; 5.9 µM (active) in assay [9]; 2.35 µM (active) in assay [15]; 16.6 µM (active) in assay [3]; 19.2 µM (active) in assay [11]. Moreover, the Potency is 4.69 µM (active) in assay [4]; 24.3 µM (active) in assay [13]; 20.9 µM (active) in assay [7]; 27.3 µM (active) in [5]; 10.5 µM (active) in assay [6].
